Experimental data as given in paper PMC7862700, “An all-to-all approach to the identification of sequence-specific readers for epigenetic DNA modifications on cytosine”.

Key:
Assay in all cases: DAPPL (digital affinity profiling via proximity ligation, sequencing); 10 mM Tris-HCl pH 7.5, 50 mM NaCl, 1 mM DTT, 4% glycerol, room temperature, 30 min; GST-TFs on glutathione beads, 16-mer random dsDNA library, 0.1% formaldehyde crosslink after washing; high values mean tight binding
FLI1 = biological target: T1, FLI1 (Homo sapiens, UniProt Q01543 1-452); conditions: protein: recombinant; tags: N-terminal GST; dsDNA, one strand shown
T1 sequence: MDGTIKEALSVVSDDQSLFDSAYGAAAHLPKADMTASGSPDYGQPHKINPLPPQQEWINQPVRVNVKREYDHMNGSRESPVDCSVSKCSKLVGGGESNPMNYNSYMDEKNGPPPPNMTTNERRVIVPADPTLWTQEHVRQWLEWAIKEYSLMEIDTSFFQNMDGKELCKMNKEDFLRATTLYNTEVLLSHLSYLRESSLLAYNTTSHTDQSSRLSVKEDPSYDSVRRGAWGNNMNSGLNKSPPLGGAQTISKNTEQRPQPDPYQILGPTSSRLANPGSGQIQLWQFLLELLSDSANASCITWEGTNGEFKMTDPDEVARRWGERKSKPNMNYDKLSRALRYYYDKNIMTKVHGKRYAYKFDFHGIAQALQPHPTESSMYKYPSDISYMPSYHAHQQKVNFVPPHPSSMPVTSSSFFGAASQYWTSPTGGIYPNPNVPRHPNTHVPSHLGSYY
In short: (§1)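 GST fusions of human transcription factors were expressed in yeast and captured with glutathione beads. Once given DNA barcodes and pooled alongside a tag-only sample, they were incubated for 30 min at room temperature with 200 nmole of a random double-stranded 16-mer DNA library in Tris/NaCl/DTT/glycerol buffer, then washed, crosslinked (0.1% formaldehyde), proximity-ligated, PCR-amplified and sequenced on an Illumina NextSeq500. The binding signal of each hexamer is its read frequency for a factor divided by its frequency for the tag-only sample.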

ELK1 = biological target: T2, ELK1 (Homo sapiens, UniProt P19419 1-428); conditions: protein: recombinant; tags: N-terminal GST; dsDNA, one strand shown
T2 sequence: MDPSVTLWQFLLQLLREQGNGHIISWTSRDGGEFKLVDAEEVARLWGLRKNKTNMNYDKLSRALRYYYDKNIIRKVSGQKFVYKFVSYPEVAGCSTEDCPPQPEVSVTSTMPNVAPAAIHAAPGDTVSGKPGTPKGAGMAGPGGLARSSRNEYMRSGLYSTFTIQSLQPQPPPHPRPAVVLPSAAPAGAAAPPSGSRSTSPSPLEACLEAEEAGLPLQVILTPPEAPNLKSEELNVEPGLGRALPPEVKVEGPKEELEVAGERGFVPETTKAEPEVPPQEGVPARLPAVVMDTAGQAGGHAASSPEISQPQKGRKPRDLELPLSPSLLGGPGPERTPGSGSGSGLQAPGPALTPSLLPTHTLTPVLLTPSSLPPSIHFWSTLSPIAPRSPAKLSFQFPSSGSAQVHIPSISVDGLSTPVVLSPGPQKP
In short: as §1

GABPA = biological target: T3, GABPA (Homo sapiens, UniProt Q06546 1-454); conditions: protein: recombinant; tags: N-terminal GST; dsDNA, one strand shown
T3 sequence: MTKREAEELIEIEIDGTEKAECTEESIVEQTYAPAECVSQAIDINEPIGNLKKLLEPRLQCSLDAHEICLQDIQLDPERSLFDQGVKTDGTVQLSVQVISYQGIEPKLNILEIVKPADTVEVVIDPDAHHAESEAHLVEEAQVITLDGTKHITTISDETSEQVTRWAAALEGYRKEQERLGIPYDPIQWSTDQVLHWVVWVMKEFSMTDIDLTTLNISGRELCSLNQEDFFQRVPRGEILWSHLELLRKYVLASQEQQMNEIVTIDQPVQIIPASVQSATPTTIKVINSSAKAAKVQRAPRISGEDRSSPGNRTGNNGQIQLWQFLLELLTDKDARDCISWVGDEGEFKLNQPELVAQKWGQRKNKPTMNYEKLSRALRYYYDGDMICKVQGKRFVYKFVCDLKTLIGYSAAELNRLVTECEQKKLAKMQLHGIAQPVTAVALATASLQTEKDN
In short: as §1

ERG = biological target: T4, ERG (Homo sapiens, UniProt P11308 1-479); conditions: protein: recombinant; tags: N-terminal GST; dsDNA, one strand shown
T4 sequence: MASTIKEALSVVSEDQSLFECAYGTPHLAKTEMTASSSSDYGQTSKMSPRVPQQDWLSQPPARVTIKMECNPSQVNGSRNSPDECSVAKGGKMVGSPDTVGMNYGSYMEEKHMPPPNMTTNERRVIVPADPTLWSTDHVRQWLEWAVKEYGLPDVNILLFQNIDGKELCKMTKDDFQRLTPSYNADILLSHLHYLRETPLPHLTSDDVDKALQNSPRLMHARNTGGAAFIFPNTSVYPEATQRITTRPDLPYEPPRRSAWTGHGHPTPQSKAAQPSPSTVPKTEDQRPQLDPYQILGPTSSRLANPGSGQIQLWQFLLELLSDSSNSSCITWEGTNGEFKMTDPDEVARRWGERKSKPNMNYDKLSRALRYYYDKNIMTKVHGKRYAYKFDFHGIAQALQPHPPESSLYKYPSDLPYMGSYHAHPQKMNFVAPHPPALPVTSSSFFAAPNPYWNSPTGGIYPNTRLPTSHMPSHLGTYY
In short: as §1

ELF1 = ELF1 (Homo sapiens, UniProt P32519 1-619); conditions: protein: recombinant; tags: N-terminal GST; dsDNA, one strand shown
In short: as §1

EHF = biological target: T5, EHF (Homo sapiens, UniProt Q9NZC4 1-300); conditions: protein: recombinant; tags: N-terminal GST; dsDNA, one strand shown
T5 sequence: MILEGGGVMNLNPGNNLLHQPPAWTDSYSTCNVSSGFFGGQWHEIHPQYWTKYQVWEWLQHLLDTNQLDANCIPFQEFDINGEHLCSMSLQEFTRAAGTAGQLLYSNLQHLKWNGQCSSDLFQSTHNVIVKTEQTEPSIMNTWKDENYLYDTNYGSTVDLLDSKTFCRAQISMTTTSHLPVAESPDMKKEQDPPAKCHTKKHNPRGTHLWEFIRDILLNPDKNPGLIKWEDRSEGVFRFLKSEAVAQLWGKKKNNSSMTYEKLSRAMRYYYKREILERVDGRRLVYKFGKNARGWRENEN
In short: as §1

SPI1 = SPI1 (Homo sapiens, UniProt P17947 1-270); conditions: protein: recombinant; tags: N-terminal GST; dsDNA, one strand shown
In short: as §1

SPIB = SPIB (Homo sapiens, UniProt Q01892 1-262); conditions: protein: recombinant; tags: N-terminal GST; dsDNA, one strand shown
In short: as §1

ELK3 = biological target: T6, ELK3 (Homo sapiens, UniProt P41970 1-407); conditions: protein: recombinant; tags: N-terminal GST; dsDNA, one strand shown
T6 sequence: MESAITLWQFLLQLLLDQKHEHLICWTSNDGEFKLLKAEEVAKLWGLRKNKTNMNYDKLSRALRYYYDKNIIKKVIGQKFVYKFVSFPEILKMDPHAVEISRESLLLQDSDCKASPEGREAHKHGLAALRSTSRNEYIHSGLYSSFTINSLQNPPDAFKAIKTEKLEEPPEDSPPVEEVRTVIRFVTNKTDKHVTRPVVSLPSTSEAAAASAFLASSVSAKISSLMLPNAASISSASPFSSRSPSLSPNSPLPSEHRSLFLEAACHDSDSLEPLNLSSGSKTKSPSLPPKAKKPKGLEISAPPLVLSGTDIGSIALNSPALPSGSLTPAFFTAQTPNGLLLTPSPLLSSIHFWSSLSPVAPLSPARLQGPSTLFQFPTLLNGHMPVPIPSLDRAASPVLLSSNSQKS
In short: as §1

FEV = biological target: T7, FEV (Homo sapiens, UniProt Q99581 1-238); conditions: protein: recombinant; tags: N-terminal GST; dsDNA, one strand shown
T7 sequence: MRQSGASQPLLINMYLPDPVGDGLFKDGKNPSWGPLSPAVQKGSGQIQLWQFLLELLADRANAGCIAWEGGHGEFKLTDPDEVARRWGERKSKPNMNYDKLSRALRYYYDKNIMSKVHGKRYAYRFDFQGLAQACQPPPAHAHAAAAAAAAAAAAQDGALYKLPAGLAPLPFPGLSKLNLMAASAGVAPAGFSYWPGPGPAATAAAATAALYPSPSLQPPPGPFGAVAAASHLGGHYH
In short: as §1

ETV5 = ETV5 (Homo sapiens, UniProt P41161 1-510); conditions: protein: recombinant; tags: N-terminal GST; dsDNA, one strand shown
In short: as §1

HSF1 = HSF1 (Homo sapiens, UniProt Q00613 1-529); conditions: protein: recombinant; tags: N-terminal GST; chain copies: 3; dsDNA, one strand shown
In short: as §1

SPIC = biological target: T8, SPIC (Homo sapiens, UniProt Q8N5J4 1-248); conditions: protein: recombinant; tags: N-terminal GST; dsDNA, one strand shown
T8 sequence: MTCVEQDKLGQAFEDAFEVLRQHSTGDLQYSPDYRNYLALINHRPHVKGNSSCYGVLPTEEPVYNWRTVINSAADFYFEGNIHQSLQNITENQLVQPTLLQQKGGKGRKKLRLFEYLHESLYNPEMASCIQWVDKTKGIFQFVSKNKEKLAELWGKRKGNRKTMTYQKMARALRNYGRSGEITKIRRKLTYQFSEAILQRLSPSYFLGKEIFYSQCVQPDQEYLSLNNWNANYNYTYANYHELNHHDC
In short: as §1

ELF4 = ELF4 (Homo sapiens, UniProt Q99607 1-663); conditions: protein: recombinant; tags: N-terminal GST; dsDNA, one strand shown
In short: as §1

ELK4 = biological target: T9, ELK4 (Homo sapiens, UniProt P28324-2 1-405); conditions: protein: recombinant; tags: N-terminal GST; dsDNA, one strand shown
T9 sequence: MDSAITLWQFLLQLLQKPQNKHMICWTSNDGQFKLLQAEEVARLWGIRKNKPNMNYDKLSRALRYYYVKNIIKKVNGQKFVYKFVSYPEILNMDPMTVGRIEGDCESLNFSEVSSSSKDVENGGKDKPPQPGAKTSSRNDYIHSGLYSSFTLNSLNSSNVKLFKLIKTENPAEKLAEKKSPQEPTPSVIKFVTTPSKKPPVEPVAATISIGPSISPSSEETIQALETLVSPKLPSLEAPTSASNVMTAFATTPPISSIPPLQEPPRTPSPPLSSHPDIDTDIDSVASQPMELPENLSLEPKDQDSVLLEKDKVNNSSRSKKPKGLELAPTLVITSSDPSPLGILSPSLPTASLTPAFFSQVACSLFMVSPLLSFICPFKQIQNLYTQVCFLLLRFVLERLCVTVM
In short: as §1

ETV2 = biological target: T10, ETV2 (Homo sapiens, UniProt O00321 1-342); conditions: protein: recombinant; tags: N-terminal GST; dsDNA, one strand shown
T10 sequence: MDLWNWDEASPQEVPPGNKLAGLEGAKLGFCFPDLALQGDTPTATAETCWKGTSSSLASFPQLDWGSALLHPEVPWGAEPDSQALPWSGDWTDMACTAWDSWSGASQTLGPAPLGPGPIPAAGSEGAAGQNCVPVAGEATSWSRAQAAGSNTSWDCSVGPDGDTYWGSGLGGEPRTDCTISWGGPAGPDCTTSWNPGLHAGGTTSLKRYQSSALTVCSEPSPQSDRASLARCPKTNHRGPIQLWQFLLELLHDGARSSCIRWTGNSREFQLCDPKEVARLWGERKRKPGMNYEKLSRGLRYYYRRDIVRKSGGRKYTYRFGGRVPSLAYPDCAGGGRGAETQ
In short: as §1

ELF3 = biological target: T11, ELF3 (Homo sapiens, UniProt P78545 1-371); conditions: protein: recombinant; tags: N-terminal GST; dsDNA, one strand shown
T11 sequence: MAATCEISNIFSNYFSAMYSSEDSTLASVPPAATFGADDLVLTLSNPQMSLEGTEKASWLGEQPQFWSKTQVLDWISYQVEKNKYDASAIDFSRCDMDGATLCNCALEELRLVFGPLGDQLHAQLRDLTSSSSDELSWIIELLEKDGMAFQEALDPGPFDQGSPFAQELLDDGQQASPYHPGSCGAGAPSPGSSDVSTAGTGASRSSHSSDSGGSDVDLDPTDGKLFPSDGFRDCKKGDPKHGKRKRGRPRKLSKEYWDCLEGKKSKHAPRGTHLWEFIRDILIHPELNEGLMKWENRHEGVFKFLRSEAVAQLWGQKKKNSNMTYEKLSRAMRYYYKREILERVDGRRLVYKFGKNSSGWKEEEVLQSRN
In short: as §1

CRX = CRX (Homo sapiens, UniProt O43186 1-299); conditions: protein: recombinant; tags: N-terminal GST; dsDNA, one strand shown
In short: as §1

ETV1 = ETV1 (Homo sapiens, UniProt P50549 1-477); conditions: protein: recombinant; tags: N-terminal GST; dsDNA, one strand shown
In short: as §1

CRX, sequence (O43186 whole entry): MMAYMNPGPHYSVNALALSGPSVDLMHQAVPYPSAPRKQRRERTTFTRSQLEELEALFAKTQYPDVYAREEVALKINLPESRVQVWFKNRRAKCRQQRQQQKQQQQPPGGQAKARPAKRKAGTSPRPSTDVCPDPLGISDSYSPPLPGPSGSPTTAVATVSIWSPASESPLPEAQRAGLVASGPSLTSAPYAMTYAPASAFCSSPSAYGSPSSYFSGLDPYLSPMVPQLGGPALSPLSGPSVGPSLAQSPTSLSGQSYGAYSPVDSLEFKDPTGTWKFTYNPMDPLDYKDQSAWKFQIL
HSF1, sequence (Q00613 whole entry): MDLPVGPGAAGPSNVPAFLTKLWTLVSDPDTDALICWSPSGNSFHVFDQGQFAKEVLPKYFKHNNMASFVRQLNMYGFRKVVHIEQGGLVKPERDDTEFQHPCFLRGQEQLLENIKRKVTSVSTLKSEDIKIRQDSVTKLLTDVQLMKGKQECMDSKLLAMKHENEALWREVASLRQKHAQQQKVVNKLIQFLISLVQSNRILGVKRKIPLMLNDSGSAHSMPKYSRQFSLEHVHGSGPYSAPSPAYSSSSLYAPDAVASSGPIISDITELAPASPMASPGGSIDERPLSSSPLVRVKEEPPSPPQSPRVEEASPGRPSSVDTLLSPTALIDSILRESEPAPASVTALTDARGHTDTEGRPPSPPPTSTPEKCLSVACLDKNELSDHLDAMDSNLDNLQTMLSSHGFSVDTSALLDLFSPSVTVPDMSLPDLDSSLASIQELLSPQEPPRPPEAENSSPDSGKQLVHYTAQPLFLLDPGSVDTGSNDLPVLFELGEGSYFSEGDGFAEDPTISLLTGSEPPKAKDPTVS
ELF4, sequence (Q99607 whole entry): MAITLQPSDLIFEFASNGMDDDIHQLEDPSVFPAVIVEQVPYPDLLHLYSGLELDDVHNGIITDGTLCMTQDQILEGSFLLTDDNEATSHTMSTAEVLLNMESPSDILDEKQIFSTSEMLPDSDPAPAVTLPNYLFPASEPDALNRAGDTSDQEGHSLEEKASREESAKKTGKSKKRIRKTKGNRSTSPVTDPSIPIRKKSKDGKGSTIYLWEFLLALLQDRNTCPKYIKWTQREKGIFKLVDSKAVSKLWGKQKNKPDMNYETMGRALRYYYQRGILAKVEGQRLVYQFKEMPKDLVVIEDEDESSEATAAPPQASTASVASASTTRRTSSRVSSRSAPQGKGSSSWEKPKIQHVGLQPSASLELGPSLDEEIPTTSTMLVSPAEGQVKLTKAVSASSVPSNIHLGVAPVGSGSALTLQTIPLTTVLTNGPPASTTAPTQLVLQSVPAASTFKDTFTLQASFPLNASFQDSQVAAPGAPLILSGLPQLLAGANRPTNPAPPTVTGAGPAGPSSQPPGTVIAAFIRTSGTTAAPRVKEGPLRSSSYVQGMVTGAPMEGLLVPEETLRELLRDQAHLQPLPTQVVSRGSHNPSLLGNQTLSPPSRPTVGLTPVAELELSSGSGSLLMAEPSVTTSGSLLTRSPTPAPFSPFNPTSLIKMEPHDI
ELF1, sequence (P32519 whole entry): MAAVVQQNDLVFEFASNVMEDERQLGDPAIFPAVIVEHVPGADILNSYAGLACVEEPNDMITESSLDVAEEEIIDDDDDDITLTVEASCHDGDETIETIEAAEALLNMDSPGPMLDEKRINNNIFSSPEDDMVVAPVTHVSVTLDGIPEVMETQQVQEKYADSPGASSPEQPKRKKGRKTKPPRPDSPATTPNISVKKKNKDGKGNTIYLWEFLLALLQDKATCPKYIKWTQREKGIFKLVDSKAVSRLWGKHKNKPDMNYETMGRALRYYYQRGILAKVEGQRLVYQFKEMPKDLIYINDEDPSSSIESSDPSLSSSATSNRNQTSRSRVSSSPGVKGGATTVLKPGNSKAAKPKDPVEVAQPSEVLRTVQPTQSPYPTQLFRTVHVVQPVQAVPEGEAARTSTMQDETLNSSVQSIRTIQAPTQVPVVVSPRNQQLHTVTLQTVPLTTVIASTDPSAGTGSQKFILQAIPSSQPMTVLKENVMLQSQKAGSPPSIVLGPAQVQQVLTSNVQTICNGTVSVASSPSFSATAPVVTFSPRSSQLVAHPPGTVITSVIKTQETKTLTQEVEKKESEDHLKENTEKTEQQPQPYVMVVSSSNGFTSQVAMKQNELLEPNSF
ETV1, sequence (P50549 whole entry): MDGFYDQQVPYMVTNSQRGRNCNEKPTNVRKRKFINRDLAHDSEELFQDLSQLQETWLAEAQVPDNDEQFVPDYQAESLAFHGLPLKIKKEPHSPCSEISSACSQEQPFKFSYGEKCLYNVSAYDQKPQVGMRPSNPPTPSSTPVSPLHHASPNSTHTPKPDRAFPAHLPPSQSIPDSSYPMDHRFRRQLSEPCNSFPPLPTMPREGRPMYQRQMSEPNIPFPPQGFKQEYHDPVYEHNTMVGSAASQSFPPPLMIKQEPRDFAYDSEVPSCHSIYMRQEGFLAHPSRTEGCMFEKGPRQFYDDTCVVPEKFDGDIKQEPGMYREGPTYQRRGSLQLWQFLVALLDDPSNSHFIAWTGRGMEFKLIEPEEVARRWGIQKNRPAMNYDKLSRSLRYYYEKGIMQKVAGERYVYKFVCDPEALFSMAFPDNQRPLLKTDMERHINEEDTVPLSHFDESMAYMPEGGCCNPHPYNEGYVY
ETV5, sequence (P41161 whole entry): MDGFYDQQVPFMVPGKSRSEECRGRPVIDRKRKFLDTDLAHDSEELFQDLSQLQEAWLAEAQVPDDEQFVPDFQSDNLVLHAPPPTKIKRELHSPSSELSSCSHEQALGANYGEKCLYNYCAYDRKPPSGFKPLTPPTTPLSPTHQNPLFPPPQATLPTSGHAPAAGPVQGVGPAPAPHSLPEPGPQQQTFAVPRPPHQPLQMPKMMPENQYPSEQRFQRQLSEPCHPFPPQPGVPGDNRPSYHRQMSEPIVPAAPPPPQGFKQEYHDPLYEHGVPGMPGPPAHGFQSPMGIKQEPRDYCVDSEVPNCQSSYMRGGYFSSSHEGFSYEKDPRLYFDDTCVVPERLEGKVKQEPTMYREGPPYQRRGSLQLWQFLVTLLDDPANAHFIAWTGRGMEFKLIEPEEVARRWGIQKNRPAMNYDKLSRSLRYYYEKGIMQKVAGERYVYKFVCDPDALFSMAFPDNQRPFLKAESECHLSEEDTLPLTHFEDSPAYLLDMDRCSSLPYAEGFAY
SPIB, sequence (Q01892 whole entry): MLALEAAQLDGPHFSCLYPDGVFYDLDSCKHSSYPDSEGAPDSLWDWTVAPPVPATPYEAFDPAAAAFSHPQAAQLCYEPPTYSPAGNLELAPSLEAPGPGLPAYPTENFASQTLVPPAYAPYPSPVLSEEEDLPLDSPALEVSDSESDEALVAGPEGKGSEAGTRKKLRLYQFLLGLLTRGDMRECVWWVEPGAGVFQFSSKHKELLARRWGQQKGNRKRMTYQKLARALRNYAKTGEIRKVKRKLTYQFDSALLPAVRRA

AACTTC
binding signal (FLI1): 2.4 fold enrichment (6-mer frequency, TF over GST control) | binding signal (ELK1): 2.53 fold enrichment (6-mer frequency, TF over GST control) | binding signal (GABPA): 2.41 fold enrichment (6-mer frequency, TF over GST control) | binding signal (ERG): 2.73 fold enrichment (6-mer frequency, TF over GST control) | binding signal (ELF1): 2.47 fold enrichment (6-mer frequency, TF over GST control) | binding signal (EHF): 2.5 fold enrichment (6-mer frequency, TF over GST control) | binding signal (SPI1): 3.04 fold enrichment (6-mer frequency, TF over GST control) | binding signal (SPIB): 2.77 fold enrichment (6-mer frequency, TF over GST control) | binding signal (ELK3): 2.72 fold enrichment (6-mer frequency, TF over GST control) | binding signal (FEV): 3.12 fold enrichment (6-mer frequency, TF over GST control) | binding signal (ETV5): 2.71 fold enrichment (6-mer frequency, TF over GST control) | binding signal (HSF1): 2.02 fold enrichment (6-mer frequency, TF over GST control) | binding signal (SPIC): 2.83 fold enrichment (6-mer frequency, TF over GST control) | binding signal (ELF4): 2.44 fold enrichment (6-mer frequency, TF over GST control) | binding signal (ELK4): 2.34 fold enrichment (6-mer frequency, TF over GST control) | binding signal (ETV2): 2.52 fold enrichment (6-mer frequency, TF over GST control) | binding signal (ELF3): 2.39 fold enrichment (6-mer frequency, TF over GST control) | binding signal (CRX): 1.45 fold enrichment (6-mer frequency, TF over GST control) | binding signal (ETV1): 2.6 fold enrichment (6-mer frequency, TF over GST control)
